Data from PubChem BioAssay (Tox21).
Several values for one entry are separate records, joined by “and”; a condition that tells them apart may be missing. Equal entries are not always repeated. Unmarked numbers belong to inactive results. Records with an inconclusive call do not appear. A call without a number means that no potency is given here. Activity calls are given as the source filed them. Unless noted, calls come from the whole dose curve; as a rule, active = well fitted curve in the direction sought with a large enough effect in the repeat runs; inconclusive = weak or mixed curves; inactive = no such curve, though single readings can be large; an effect the other way counts as inactive or inconclusive.

Legend:
[1] = qHTS assay for small molecule agonists of the p53 signaling pathway (AID 651631; calls by dose curve; note: nearly all actives have a fitted effect of over 15% in size); details: HCT-116 p53RE-bla reporter, beta-lactamase FRET ratio, 16 h; series mostly up to 73.3 µM
In short: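 p53RE-bla HCT-116 cells; compounds 16 h, 37 °C; LiveBLAzer B/G FRET substrate 2 h RT; fluorescence intensity read-out, qHTS format.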

[2] = qHTS assay for small molecule agonists of the p53 signaling pathway - cell viability (AID 651633; calls by dose curve; note: nearly all actives have a fitted effect of over 30% in size; note: potency is the fitted concentration of half-maximal effect); details: p53RE-bla HCT-116 viability, ATP luminescence, 16 h; series mostly up to 83.3 µM
In short: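 p53RE-bla cells, seeded at 4,000 per well and rested 5 h at 37 C/5% CO2, received compounds in DMSO for 16 h at 37 C. CellTiter-Glo was then added, and luminescence was read after 30 min at room temperature to gauge cytotoxicity.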

[3] = qHTS assay for small molecules that induce genotoxicity in human embryonic kidney cells expressing luciferase-tagged ATAD5 - cell viability (AID 651634; calls by dose curve; note: nearly all actives have a fitted effect of over 25% in size; note: potency is the fitted concentration of half-maximal effect); details: HEK293T ATAD5-luc cells viability, CellTiter-Fluor, 15.5 h; series mostly up to 83.3 µM
In short: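 HEK293T cells expressing luciferase-tagged ATAD5 were exposed to compound or DMSO for 15.5 hr at 37C, 5% CO2. Viability was then read as live-cell protease activity by CellTiter-Fluor fluorescence after 30 min at 37C.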

[4] = qHTS assay for small molecule disruptors of the mitochondrial membrane potential - cell viability (AID 720634; calls by dose curve; note: nearly all actives have a fitted effect of over 20% in size; note: potency is the fitted concentration of half-maximal effect); details: HepG2 viability, ATP luminescence (CellTiter-Glo), 1 h; series mostly up to 83.2 µM
In short: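 HepG2 cells seeded overnight at 37 C, then exposed to compound or DMSO for 1 hr at 37 C, 5% CO2. m-MPI dye added, then CellTiter-Glo for 30 min at room temperature; viability read as ATP luminescence.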

[5] = qHTS assay to test for compound auto fluorescence at 590 nm (red) in HepG2 cells (AID 720674); details: HepG2 autofluorescence, red 540/590 nm, 1 h; series mostly up to 91.3 µM
In short: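 Compound auto-fluorescence is scored relative to Rose Bengal sodium, measured at 540/590 nm in live HepG2 cultures after 1 hr compound contact (37 C, 5% CO2).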

[6] = qHTS assay to test for compound auto fluorescence at 535 nm (green) in HepG2 cells (AID 720675); details: green autofluorescence 485/535 nm, 1 h; series mostly up to 91.3 µM
[7] = qHTS assay to test for compound auto fluorescence at 460 nm (blue) in HEK293 cells (AID 720678); details: blue autofluorescence 405/460 nm; series mostly up to 91.3 µM
In short: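 Triamterene serves as the blue fluorophore standard. Compound signal at 405/460 nm is read in HEK293 wells (2,000 cells, 10% dialyzed FBS) after overnight treatment at 37C.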

[8] = qHTS assay to test for compound auto fluorescence at 590 nm (red) in HEK293 cells (AID 720679); details: red autofluorescence 540/590 nm; series mostly up to 91.3 µM
In short: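 We plated HEK293 cells in 10% dialyzed FBS medium, let them adhere for 4-5 hr, then added 23 nL compound. Overnight at 37C and 5% CO2 preceded fluorescence measurement at 540/590nm.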

[9] = qHTS assay to test for compound auto fluorescence at 535 nm (green) in HEK293 cells (AID 720680); details: green autofluorescence 485/535 nm; series mostly up to 91.3 µM
[10] = qHTS assay to test for compound auto fluorescence at 460 nm (blue) in HEK293 cell free culture (AID 720681); details: cell-free medium, autofluorescence 405/460 nm (blue); series mostly up to 91.3 µM
In short: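 Test compounds were pinned into cell-free culture medium (DMEM with 10% FBS) and fluorescence was read directly at Ex/Em 405/460 nm. Signals were expressed as fluorescence equivalents of triamterene, with DMSO vehicle as control.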

[11] = qHTS assay to test for compound auto fluorescence at 535 nm (green) in HEK293 cell free culture (AID 720682); details: cell-free medium, green autofluorescence 485/535 nm; series mostly up to 91.3 µM
In short: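 Cell-free medium (DMEM, 10% FBS) receives compound or DMSO by pintool. Plate read directly at Ex 485/Em 535 nm. Signal converted to fluorescein equivalency.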

[12] = qHTS assay to test for compound auto fluorescence at 590 nm (red) in HEK293 cell free culture (AID 720683); details: cell-free medium autofluorescence, Ex540/Em590 red; series mostly up to 91.3 µM
In short: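 Tox21 10K library compounds were pinned into cell-free DMEM with 10% FBS and fluorescence was read at excitation 540 nm. Activity is expressed as Rose Bengal sodium equivalency.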

[13] = qHTS assay to test for compound auto fluorescence at 590 nm (red) in HepG2 cell free culture (AID 720684); details: cell-free medium autofluorescence, red 540/590 nm; series mostly up to 91.3 µM
In short: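 Measured in medium alone (MEM containing 10% FBS) following pintool addition of compound; emission at 590 nm with 540 nm excitation, referenced to Rose Bengal sodium.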

[14] = qHTS assay to test for compound auto fluorescence at 460 nm (blue) in HepG2 cell free culture (AID 720685); details: Cell-free culture medium, blue autofluorescence 405/460 nm; series mostly up to 91.3 µM
In short: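 Compound (23 nL) or DMSO pinned into cell-free MEM with 10% FBS; blue fluorescence read at 405/460 nm excitation/emission, expressed as auto-fluorescence equivalency to triamterene.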

[15] = qHTS assay to test for compound auto fluorescence at 535 nm (green) in HepG2 cell free culture (AID 720686); details: Cell-free medium, green autofluorescence 485/535 nm; series mostly up to 91.3 µM
[16] = qHTS assay to test for compound auto fluorescence at 460 nm (blue) in HepG2 cells (AID 720687); details: autofluorescence 405/460 nm, 1 h; series mostly up to 91.3 µM
In short: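 Cells (2,000/well in MEM with 10% FBS) attached overnight at 37 C, then were exposed to compound or DMSO for 1 hr at 37 C, 5% CO2. Fluorescence read at Ex/Em 405/460 nm, expressed as triamterene-equivalent signal.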

[17] = target: Glucocorticoid receptor (Homo sapiens) (UniProt P04150); assay: qHTS assay to identify small molecule agonists of the glucocorticoid receptor (GR) signaling pathway (AID 720691; active = well fitted activation curve with a large enough effect in the signal ratio in the repeat runs, not every such curve was filed as active; the % refers to the signal ratio); details: GR-bla HeLa, beta-lactamase reporter ratio, 18 h; series mostly up to 62.4 µM
Sequence of Glucocorticoid receptor (Homo sapiens) (P04150 whole entry, looked up): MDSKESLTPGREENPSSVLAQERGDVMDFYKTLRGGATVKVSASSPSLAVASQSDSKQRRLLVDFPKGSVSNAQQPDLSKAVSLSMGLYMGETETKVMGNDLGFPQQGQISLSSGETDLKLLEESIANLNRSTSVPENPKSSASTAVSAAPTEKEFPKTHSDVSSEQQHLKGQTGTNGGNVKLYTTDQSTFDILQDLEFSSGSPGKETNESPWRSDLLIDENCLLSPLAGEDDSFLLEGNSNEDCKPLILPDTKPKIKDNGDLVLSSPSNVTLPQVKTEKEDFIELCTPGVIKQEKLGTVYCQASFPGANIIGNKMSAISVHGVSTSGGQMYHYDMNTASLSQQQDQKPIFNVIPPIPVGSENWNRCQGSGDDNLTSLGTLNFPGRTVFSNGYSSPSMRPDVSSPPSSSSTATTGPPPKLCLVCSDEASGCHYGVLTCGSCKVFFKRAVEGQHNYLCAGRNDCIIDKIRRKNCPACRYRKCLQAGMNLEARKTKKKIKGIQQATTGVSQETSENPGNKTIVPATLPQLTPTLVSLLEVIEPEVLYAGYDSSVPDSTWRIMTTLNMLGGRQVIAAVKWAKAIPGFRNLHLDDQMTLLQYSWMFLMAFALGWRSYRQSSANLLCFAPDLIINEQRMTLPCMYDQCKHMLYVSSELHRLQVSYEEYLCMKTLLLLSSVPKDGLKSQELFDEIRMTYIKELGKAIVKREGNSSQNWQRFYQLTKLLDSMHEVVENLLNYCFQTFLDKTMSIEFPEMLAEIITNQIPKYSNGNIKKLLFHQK
In short: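 GR-bla HeLa cells (beta-lactamase reporter under glucocorticoid response element) were plated 4 h at 37 C/5% CO2, given compounds in DMSO, and incubated 18 h at 37 C. LiveBLAzer B/G FRET substrate was added for 2 h at room temperature, then fluorescence intensity read.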

[18] = target: Glucocorticoid receptor (Homo sapiens) (UniProt P04150); assay: qHTS assay to identify small molecule antagonists of the glucocorticoid receptor (GR) signaling pathway (AID 720692; active = well fitted inhibition curve with a large enough effect in the signal ratio in the repeat runs, not every such curve was filed as active; the % refers to the signal ratio); details: GR-bla HeLa, beta-lactamase FRET ratio, dexamethasone-stimulated, 18 h; series mostly up to 58.5 µM
In short: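 GR-bla HeLa cells (beta-lactamase reporter under glucocorticoid response element) were pre-plated 4 h at 37 C, treated with compounds plus 5 nM dexamethasone (final) for 18 h, then read by LiveBLAzer B/G FRET fluorescence after 2 h.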

[19] = qHTS assay for small molecules that induce genotoxicity in human embryonic kidney cells expressing luciferase-tagged ATAD5 (AID 651632); details: HEK293T ATAD5-luciferase induction, 16 h; series mostly up to 83.3 µM; note: nearly all actives have a fitted effect of over 15% in size
In short: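 HEK293T cells carrying a luciferase reporter tagged to ATAD5 were exposed to compound or DMSO vehicle for 16 hr at 37C, 5% CO2. Amplite was added, and after 30 min at room temperature luciferase activity was read as a marker of ATAD5 induction.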

[20] = qHTS assay for small molecule disruptors of the mitochondrial membrane potential (AID 720635); details: HepG2 mitochondrial membrane potential, Mito-MPS dye ratio; series mostly up to 83.2 µM; note: potency is the fitted concentration of half-maximal effect
In short: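 HepG2 cells (2,000/well) attached overnight at 37C, then took compound for 1 hr at 37C, 5% CO2. Mito-MPS dye was added for 30 min; fluorescence was read at 490/535 nm (monomers) and 540/590 nm (aggregates).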

Row | Compound | Potency [1] | Potency [2] | Potency [3] | Potency [4] | Potency [5] | Potency [6] | Potency [7] | Potency [8] | Potency [9] | Potency [10] | Potency [11] | Potency [12] | Potency [13] | Potency [14] | Potency [15] | Potency [16] | Potency [17] | Potency [18] | Potency [19] | Potency [20]
1 | C1CCC(SSC2CCCCC2)CC1 | inactive | inactive | inactive | inactive | inactive | inactive | inactive | inactive | inactive | inactive | inactive | inactive | inactive | inactive | inactive | inactive | inactive | inactive | – | –
2 | CCCC1CCC(=O)CC1 | – | inactive | inactive | inactive | inactive | inactive | inactive | inactive | inactive | inactive | inactive | inactive | inactive | inactive | inactive | inactive | inactive | inactive | inactive | inactive
3 | O=C(O)CN(CCN(CC(=O)O)CC(=O)O)CC(=O)O | inactive | – | inactive | – | inactive | inactive | inactive | – | inactive | inactive | inactive | inactive | inactive | – | inactive | inactive | – | – | – | –
4 | OC1CCCc2ccccc21 (stereo not drawn) | inactive | inactive | – | inactive | inactive | inactive | inactive | inactive | inactive | inactive | inactive | inactive | inactive | – | inactive | inactive | – | – | – | –
5 | CC(CO)Oc1ccccc1 (stereo not drawn) | inactive | inactive | inactive | inactive | inactive | inactive | – | inactive | inactive | inactive | inactive | inactive | inactive | inactive | inactive | inactive | inactive | inactive | – | –
6 | O=C(O)c1ccc2cc(C(=O)O)ccc2c1 | – | inactive | inactive | inactive | inactive | inactive | inactive | – | inactive | inactive | inactive | inactive | inactive | inactive | inactive | inactive | inactive | inactive | inactive | inactive
7 | CCCCCCCCCCCCCCCC[N+](C)(C)CC | – | 26.6 µM (active) and 61.3 µM (active) | 29.8 µM (active) and 24.4 µM (active) | 61.3 µM (active) | inactive | – | inactive | inactive | inactive | inactive | inactive | inactive | inactive | inactive | inactive | – | – | – | inactive | 6.68 µM (active) and 27.4 µM (active)
